# From PubChem BioAssay
# Shown are actives, neighbours in structure and some others; about 4% of the full set was active somewhere.
# Gli-Sufu antag = Gli-Sufu pathway antagonists, primary screen, luciferase luminescence, Sufu-KO-LIGHT cells, uHTS | Sufu-KO-LIGHT fibroblasts, Gli luciferase reporter luminescence | inhibition, % at 5 µM | 0.74% of 340,000 active;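 active = inhibition above about 55%, limit read from the data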;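 note: 0% = DMSO-treated cells and 100% = wells with medium but no cells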
# CSC inhib = cancer stem cell viability inhibitors, primary screen, luminescence; cancer stem cell-like cells viability; inhibition, % at 7.5 µM; 1.1% of 300,000 active; in the data active = inhibition above about 75%; tested in HMLE shEcad cells
# Mdm2 MdmX PPI = inhibitors of human Mdm2-MdmX association, primary screen, cell-based, luminescence, split luciferase, SaOS-2, uHTS | Protein Mdm4 (Homo sapiens) + E3 ubiquitin-protein ligase Mdm2 (Homo sapiens), … | SaOS-2 split-luciferase Mdm2/MdmX complementation | AID 485346, 2010 | 3% of 330,000 active | inhibition, % at 8 µM;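 active = inhibition of at least 50% at 8 µM in the primary screen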
# Shn3 inh set2 = reduction of Shn3 3'UTR firefly luciferase signal, primary screen, Schnurri-3 inhibitor project, cell-based, Clone20 osteoblasts, set 2; Clone20 osteoblast Shn3 3'UTR firefly luciferase, 24 h; inhibition, % at 12.5 µM; 0.52% of 360,000 active; AID 588674, 2011;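 active = mean inhibition of at least 75% with every replicate also reaching 75%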;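 note: 0% = median of neutral control wells and 100% = pilot-screen positive control compound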
# PAX8 reporter = inhibitors of PAX8-driven TPO luciferase reporter, primary screen, RMG-I cells, single concentration. 1.2% of 360,000 active. SteadyGlo, 24 h. AID 652154, 2013. inhibition, % at 12.6 µM;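 active = mean replicate inhibition at least 60% with every replicate also reaching 60%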;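 note: luciferase light reporting Pax8 driven TPO promoter activity; plate controls were median of neutral control wells for no effect and mitoxantrone controls for full effect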
# Beta cell apopt = inhibitors of cytokine-induced beta cell apoptosis, primary screen, luminescence | INS-1E cytokine-induced death, ATP luminescence, 48 h; percent of positive-control rescue, neutral wells zero | protection from apoptosis, % (concentration not given with the values) | 0.8% of 300,000 active;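 active = Every replicate reaches about 75%, or at least half do and their mean reaches it too, limit read from the data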;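 note: 0% = cytokine-treated negative control wells and 100% = positive control rescue; higher means more ATP so stronger rescue from cytokine killing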
# Mdm2 MdmX conf = Mdm2-MdmX complex disruptors, retested hits, confirmation, luminescence, single concentration. shares compounds with Mdm2 MdmX PPI. 55% of 10,000 active. AID 489028, 2010. Mdm2-MdmX binding, luminescent assay. inhibition, % at 8 µM; in the data active = inhibition above about 40%
# FLuc counter = full-length luciferase signal inhibition, confirmation, counter-screen for Mdm2/MdmX interaction inhibitor project, cell-based, single concentration, SaOS-2 | AID 504607, 2011 | inhibition, % at 8 µM | shares compounds with Mdm2 MdmX PPI | SaOS-2 full-length luciferase counterscreen, luminescence | 77% of 6,200 active;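 active = mean inhibition at 8 µM reaching about 37%, which flags the compound as non-specific, limit read from the data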;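 note: p53-null SaOS-2 cells with luciferase driven by a doxycycline-inducible promoter; compound on cells about two nights before reading with doxycycline added after day one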
# * marks the source's active call; other numbers are inactive results; ? = inconclusive; · = not tested or not shown.
SMILES,Gli-Sufu antag,CSC inhib,Mdm2 MdmX PPI,Shn3 inh set2,PAX8 reporter,Beta cell apopt,Mdm2 MdmX conf,FLuc counter
O=C(NCc1cccnc1)/C(=C/c1ccc(-c2cccc(Cl)c2)o1)S(=O)(=O)c1ccccc1,1,100*,99*,-14,·,112*,100*,51*
O=[N+]([O-])c1cccc(-c2cc(-c3cc(Br)ccc3O)[nH]n2)c1,32,97*,93*,15,44,·,80*,59*
CCCCCCCCNC(C)C(O)c1ccc(SC(C)C)cc1 (stereo unspecified),22,102*,95*,96*,-6,117*,15,·
O=C(Nc1cccc(F)c1)N1CC(=O)N2[C@H](CO)[C@H](c3ccc(C#CCC4CCCC4)cc3)[C@@H]2C1,·,·,·,·,18,·,·,·
CCN(CC)CCN1C(=O)/C(=C\c2ccc(Cl)c([N+](=O)[O-])c2)SC1=Nc1ccc(OC)cc1,3,?,100*,96*,54,-1,98*,0
O=C(Nc1nc(-c2ccccn2)cs1)c1ccc(-c2ccccc2F)o1,-12,·,57*,19,-14,34,50*,63*
OCCN1CCN(c2ncnc3c2c(-c2ccccc2)cn3-c2ccc(F)cc2)CC1,10,·,25,9,0,-7,·,·
CCOC(=O)C1(N(CC)CC)Sc2cc(C)ccc2NC1=O (stereo unspecified),-9,37,68*,25,34,8,69*,52*
CC(C)c1nc(NCc2ccccc2)c(C#N)c2c1CCCC2,-1,7,42,19,·,-6,·,·
CC(C)NC(=O)Nc1ccc2c(c1)CC(=O)N([C@H](C)CO)C[C@H](C)[C@@H](CN(C)C(=O)Nc1ccc3c(c1)OCO3)O2,·,·,·,·,-16,·,·,·
COc1cccc(S(=O)(=O)Nc2ccc3c(c2)C(=O)N(C)[C@H]2CC[C@H](CC(=O)O)O[C@@H]2CO3)c1,·,·,·,·,1,·,·,·
COC(=O)c1cc2sccc2n1Cc1nc(-c2ccc(Cl)cc2)oc1C,-11,-2,51*,4,-1,-3,15,·
COc1cc(CO)cc(I)c1O[C@H]1C=C(C(=O)NCCO)C[C@@H](N(CC2CCCCC2)C(=O)c2ccc(C(F)(F)F)cc2)[C@@H]1O,·,·,·,·,4,·,·,·
Cc1ccc(S(=O)(=O)Nc2ccc3c(c2)C(=O)N([C@@H](C)CO)C[C@H](C)[C@@H](CN(C)Cc2ccc(C(=O)Nc4ccccc4N)cc2)OCCCC[C@@H](C)O3)cc1,·,·,·,·,18,·,·,·
C=CC(=O)Nc1ccc(Nc2nc(NC3CCC(N(C)C)CC3)nc3c2ncn3C(C)C)cc1 (stereo unspecified),52,·,96*,94*,·,43,100*,52*
COc1ccc(OC)c2sc(NC(=O)CCS(=O)(=O)c3ccccc3)nc12,-2,109*,98*,17,14,25,77*,24
COc1ccc(CNC(=O)C[C@@H]2CC[C@@H](NC(=O)c3cccc(F)c3)[C@H](CO)O2)cc1,·,·,·,·,9,·,·,·
Oc1ccc2sc(-c3ccccc3O)c(-c3ccc(OCCN4CCCCC4)cc3)c2c1,·,·,·,·,24,·,·,·
Cc1nc(S(=O)(=O)N2CCN(Cc3cccc(OCCO)c3)CC2)cn1C,·,·,·,·,-5,·,·,·
Cc1ccc(C(=O)NC(C#N)=C(Cl)Cl)cc1,4,·,100*,·,43,·,99*,53*
O=C(N[C@@H]1CC[C@H](CCNC(=O)c2ccccc2F)O[C@H]1CO)c1ccc2c(c1)OCO2,·,·,·,·,7,·,·,·
CCc1ccc(NSc2ccccc2[N+](=O)[O-])cc1,1,70,50*,-6,·,11,42*,65*
O=C(N/N=C/c1cccs1)c1ccc2ccccc2c1,-38,3,25,-27,-80,3,·,·
O=C(C[C@H]1CC[C@@H]2[C@H](COC[C@@H](O)CN2Cc2cc(F)cc(F)c2)O1)NC1CCCC1,·,·,·,·,7,·,·,·
CCOc1ccc2nc(Cl)c(C3CC(c4ccccc4)=NN3C(=O)c3ccco3)cc2c1 (stereo unspecified),·,34,56*,·,·,4,8,·
SMILES,Gli-Sufu antag,CSC inhib,Mdm2 MdmX PPI,Shn3 inh set2,PAX8 reporter,Beta cell apopt,Mdm2 MdmX conf,FLuc counter
CC(C)(C)[C@]1(O)CCN2C[C@H]3c4ccccc4CCc4cccc(c43)[C@@H]2C1,5,-4,66*,27,24,4,36,84*
C[C@@H]1CCCCO[C@@H](CN(C)CC2CC2)[C@H](C)CN([C@@H](C)CO)C(=O)c2cc(NC(=O)CCC(F)(F)F)ccc2O1,·,·,·,·,3,·,·,·
O=C(Nc1cccc2nsnc12)c1ccc(-c2ccc(Br)cc2)o1,38,-17,-17,-11,0,-2,·,·
O=C(Nc1ccc(F)cc1)N1CCCCN2[C@H](CO)[C@@H](c3ccc(C#CC4CC4)cc3)[C@H]2C1,·,·,·,·,3,·,·,·
O=[N+]([O-])c1ccc(Oc2cccc(Br)c2)c2ccncc12,9,22,58*,-13,·,3,18,·
COc1cccc(C(=O)N2C[C@@H]3[C@H](c4ccccc42)[C@@H](CO)N3C(=O)c2ccccc2)c1,·,·,·,·,22,·,·,·
CCC1=NN(C(=O)c2ccc(C)cc2)C(O)(c2ccc(Br)cc2)C1 (stereo unspecified),0,·,6,-57,-35,·,·,·
Cc1cc(C(F)(F)F)n(-c2nc(C(=O)NN)cs2)n1,14,-2,10,8,4,1,·,·
COc1cc([C@@H]2c3cc4c(cc3[C@H](O)[C@H]3COC(=O)[C@H]23)OCO4)cc(OC)c1OC,47,59,75*,10,95*,·,54*,126*
COC(=O)c1cc2sccc2n1CC(=O)N1CCCc2ccccc21,27,-21,52*,-10,·,-6,41*,51*
CCc1ccccc1NC(=O)CN1CCN(C(=O)CNC(=O)c2ccc(-c3ccccc3)cc2)CC1,11,·,50*,17,35,13,25,·
